In ChEMBL document CHEMBL4888484, “Replenishing the malaria drug discovery pipeline: Screening and hit evaluation of the MMV Hit Generation Library 1 (HGL1) against asexual blood stage Plasmodium falciparum ,using a nano luciferase reporter read-out” (2022):
Among all 4,800 compounds or so, about 410 (8.5%) showed an effect of 50% or more. For the sample, strong results were picked, then their nearest neighbours and some compounds at random.

What follows are compounds tested on Plasmodium falciparum (assay: Confirmatory screen in NF54 pLDH assay, in single point, at 2uM, 72h). Conditions: timepoint 72 hour.
Format: functional, Erythrocyte
For `CCCCn1c(N)c(N(Cc2ccccc2OC)C(=O)c2ccoc2C)c(=O)[nH]c1=O`, the “% Inhibition” value was -22%.
For `CC1CC(Nc2ncnc3cc(Br)ccc23)CCN1C` (centres undefined), the “% Inhibition” value was 95%.
For `CCOC(=O)C1CCN(C(=O)c2nc(-c3ccc(N4CCCC4)nc3)no2)CC1`, the “% Inhibition” value was 12%.
For `CNC(=O)[C@@H]1C[C@H](NCc2cc(OC)c(OC)c(OC)c2)CN1CC(c1ccccc1)c1ccccc1`, the “% Inhibition” value was 50%.
`CS(=O)(=O)Nc1ccc(OC(=O)C2C3CCCCC32)cc1` (centres undefined) was tested, and the “% Inhibition” value was 11%.
For `CC(C)(C)N(CC(N)=O)CC(=O)NC(=O)NC1CCCCC1`, the “% Inhibition” value was 8%.
In the case of `Oc1ccccc1CCN[C@H]1CCc2ccc(F)cc21`, the “% Inhibition” value is reported as 95%.
With `CNc1nccc(OCc2ccccc2)n1` the “% Inhibition” value was 9%.
For `CC1(C)CCC(Nc2ccc(C(N)=O)nn2)CC1`, the “% Inhibition” value was 92%.
With `Cc1ocnc1C(=O)N[C@H]1CCN(c2ccc(Cl)c(F)c2)C1=O` the “% Inhibition” value was 7%.
In the case of `O=C(Nc1cccc2cccnc12)c1cncc(Br)c1`, the “% Inhibition” value is reported as -8%.
In the case of `COc1ccccc1C1CC1c1nc(CC(=O)NC2CCCC2)no1` (centres undefined), the “% Inhibition” value is reported as -5%.
`Cc1ccc(C(N)C(C)S(C)(=O)=O)cc1` (centres undefined) was tested, and the “% Inhibition” value was -18%.
With `CCCc1ccc(OCCNC(=O)C2CCCC2)cc1` the “% Inhibition” value was 3%.
In the case of `CC(NS(C)(=O)=O)C(=O)N1CCC(F)(c2cc(F)cc(F)c2)C1` (centres undefined), the “% Inhibition” value is reported as 12%.
With `Cc1c(C)c2ccc(NC(=O)c3cc4ccccc4o3)cc2[nH]c1=O` the “% Inhibition” value was 78%.
For `CN(Cc1cnn(-c2ccccc2)n1)c1ncnc2[nH]ncc12`, the “% Inhibition” value was 10%.
In the case of `CCC(CC)C(=O)Nc1cc(C2CC2)nn1-c1nc(-c2ccccc2)cc(=O)[nH]1`, the “% Inhibition” value is reported as 45%.
`O=C(Nc1ccc2c(c1)CNCC2)C1CC1c1ccc(F)c(F)c1` (centres undefined) was tested, and the “% Inhibition” value was 15%.
In the case of `O=C1C2C(Cc3ccccc3)NC3(C(=O)Nc4ccccc43)C2C(=O)N1c1cccc(C(F)(F)F)c1` (centres undefined), the “% Inhibition” value is reported as 6%.
For `CN(c1nc2c(cnn2C)c(=O)[nH]1)C1CCCC1c1ccc(C(F)(F)F)cc1` (centres undefined), the “% Inhibition” value was 10%.
With `Cc1ccc(/C=C(\C(=O)NC[C@H]2CCCO2)n2ccccc2=O)cc1` the “% Inhibition” value was 12%.
With `COc1ccc2nc(C(F)(F)F)nc(N3CCNC(=O)CCN(C(=O)C(F)=C4CCCC4)CC3)c2c1` the “% Inhibition” value was 14%.
With `Cc1cc(C)cc(-c2cc3nc(C)cc(N4CCC(C(=O)Nc5ccc(C)c(Cl)c5)CC4)n3n2)c1` the “% Inhibition” value was -12%.
In the case of `Cc1cccc([C@@H](NC(=O)Nc2ncco2)C(F)(F)F)c1`, the “% Inhibition” value is reported as -15%.
For `O=C(Nc1[nH]c(=O)ncc1F)c1coc(-c2ccccc2)n1`, the “% Inhibition” value was 71%.
`Cc1cccc(OC(=O)O[C@H]2c3nccnc3C(=O)N2c2ccc(Cl)cn2)c1` was tested, and the “% Inhibition” value was 16%.
For `Cc1ccc(F)cc1NC(=O)N1CCC12CCC2`, the “% Inhibition” value was 11%.
`Oc1nccc(C(F)(F)C(F)(F)F)n1` was tested, and the “% Inhibition” value was -3%.
With `O=C(NCc1cccc(C(F)(F)F)c1)c1csc(C(=O)NC2CCCC2)n1` the “% Inhibition” value was -3%.
`Cn1c2cn(-c3ccc(F)cc3)c(-c3ccccc3)c2c(=O)n1-c1ccccc1` was tested, and the “% Inhibition” value was 6%.
For `O=c1[nH]cnc2c1nc(N1CCCCC1)n2C1OC(CO)C(O)C1O` (centres undefined), the “% Inhibition” value was 3%.
In the case of `Cc1onc(C(=O)NCc2cnn(C)c2C)c1COc1cccc(C(F)(F)F)c1`, the “% Inhibition” value is reported as -4%.
`CCN1c2cc(C)ccc2-n2cccc2C12CCNCC2` was tested, and the “% Inhibition” value was -7%.
In the case of `COc1ccc(Nc2ncc(Cc3ccccc3C)s2)cc1`, the “% Inhibition” value is reported as 4%.
With `CNC(=O)C(=O)Nc1ccccc1C(F)(F)F` the “% Inhibition” value was 9%.
In the case of `CCOc1nc(C)nc2cc(-c3ccccc3)n(Cc3ccccc3)c12`, the “% Inhibition” value is reported as 13%.
With `O=C(COc1ccc(Cl)cc1)N[C@H](CO)CC1CCCC1` the “% Inhibition” value was 4%.
`Fc1ccccc1N1CCN(c2c3c(nc4nc(Cc5ccc(Cl)cc5)nn24)CCCC3)CC1` was tested, and the “% Inhibition” value was 7%.
`Cc1noc(C)c1CN1CCNC(=O)CC1` was tested, and the “% Inhibition” value was -14%.
For `COc1ccc(C(=O)CN2C=CCC=C2c2nc(-c3ccc(Cl)cc3)cs2)cc1`, the “% Inhibition” value was 73%.
`COc1cc(C(=O)NC(C)(C)c2c(C)noc2C)on1` was tested, and the “% Inhibition” value was 7%.
`Cn1c(C(C)(C)C)nc2cc(NC3CCC4(CC3)OCCO4)ccc21` was tested, and the “% Inhibition” value was -16%.
With `O=C(NCC(N1CCOCC1)C(F)(F)F)C1CC12CCOC2` (centres undefined) the “% Inhibition” value was 14%.
For `CCN(CC)c1ccc(NS(=O)(=O)c2cc(S(=O)(=O)c3ccc(Cl)c(S(=O)(=O)Nc4ccc(N(CC)CC)cc4)c3)ccc2Cl)cc1`, the “% Inhibition” value was 5%.
With `FC(F)(F)c1cnc(N2CCOC3(CCOCC3)CC2)s1` the “% Inhibition” value was 9%.
`O=C(NC1CCCC1)N1CCN(c2nc3cccnc3n(Cc3ccccc3)c2=O)CC1` was tested, and the “% Inhibition” value was 8%.
For `O=C(NCCCN1CCOCC1)C1C2CCCC21` (centres undefined), the “% Inhibition” value was 8%.
In the case of `Cc1cc(CN(C)Cc2nccn2C)ccc1N1CCCCC1`, the “% Inhibition” value is reported as 1%.
For `Cc1nc(N2CCC(c3nc(-c4ccccc4)no3)CC2)c2c(C)noc2n1`, the “% Inhibition” value was 9%.
For `O=C(NCc1ccco1)c1ccc2c(c1)OCO2`, the “% Inhibition” value was -7%.
With `COc1ccc(-c2cc(C(=O)Nc3ncc[nH]3)n[nH]2)cc1OC` the “% Inhibition” value was 22%.
With `FC(F)(F)C1CN(c2nc(-c3ccccn3)nc3c2CCC3)C1` the “% Inhibition” value was 54%.
With `COc1ccc(NC(=O)Cn2cnc3nc(N4CCOCC4)ncc3c2=O)cc1` the “% Inhibition” value was 15%.
For `Cc1c(NC(=O)N2CCC(C)C(n3ccnc3)C2)cccc1N(C)C` (centres undefined), the “% Inhibition” value was 7%.
With `CC(C)c1nc(O)cc(CN2CCCCC2)n1` the “% Inhibition” value was 4%.
For `O=C(CCS(=O)(=O)c1ccc2ccccc2c1)Nc1ncn(Cc2c(F)cccc2Cl)n1`, the “% Inhibition” value was 4%.
With `COc1ccccc1NC(=O)CC1CS(=O)(=O)CC1CC(=O)Nc1ccccc1OC` (centres undefined) the “% Inhibition” value was 13%.
`CC(C)c1cccc(Nc2nc3ccncc3n(C(C)C)c2=O)c1` was tested, and the “% Inhibition” value was 94%.
`c1ccc(Nc2nc(-c3ccccc3)cc(-c3ccccc3)n2)cc1` was tested, and the “% Inhibition” value was 5%.
`O=S(=O)(c1c(Cl)cccc1Cl)N1CCC[C@@H]1CN1CCCC1` was tested, and the “% Inhibition” value was 8%.
In the case of `O=C(c1cccc2cc[nH]c12)N(CC1CC1)C1CC1`, the “% Inhibition” value is reported as 12%.
In the case of `Cc1cc(-c2ccccc2)nc2sc(-c3ccccc3)c([O-])[n+]12`, the “% Inhibition” value is reported as 5%.
In the case of `Cn1nc(C2CC2)c2c(C(F)F)cc(-c3ccc4c(c3)OCO4)nc21`, the “% Inhibition” value is reported as 2%.
In the case of `Cc1ccccc1[C@H](CC(=O)O)NC(=O)C(F)(F)F`, the “% Inhibition” value is reported as 16%.
`CC(C)C(=O)N1CC[C@H](CC(=O)NCc2ccncc2)C1` was tested, and the “% Inhibition” value was 5%.
`Cc1ccc(OCCNc2cc([C@H]3C[C@H](N)C3)nc(C3CC3)n2)cc1C` was tested, and the “% Inhibition” value was 25%.
With `CCCOc1cccc2c(NC3CCN(CCOC)CC3)ccnc12` the “% Inhibition” value was 48%.
For `CN(C)Cc1ccc(NC(=O)c2cc(F)cc3c(=O)c4cc(F)ccc4[nH]c23)cc1`, the “% Inhibition” value was 95%.
In the case of `COC(=O)c1ncn2c1C(=O)N(Cc1ccccc1OC)[C@](C)(C(=O)NC1CCCCC1)C2`, the “% Inhibition” value is reported as 11%.
In the case of `O=C(Nc1ccc2c(c1)OCCCO2)c1ccsc1`, the “% Inhibition” value is reported as 5%.
With `CCc1ccc(CN2CCN(Cc3cccc(Oc4ccccc4)c3)CC2)cc1` the “% Inhibition” value was 8%.
With `NS(=O)(=O)N1CCN(Cc2ccn(C3CCCC3)n2)CC1` the “% Inhibition” value was 9%.
`COc1ccc(-n2nc(C)c(Cc3ccc(Cl)cc3)c2O)cc1` was tested, and the “% Inhibition” value was 12%.
For `CC(C)(C)CC(=O)Nc1ccccc1C(N)=O`, the “% Inhibition” value was 13%.
In the case of `COc1cc(=O)c(C(=O)N2CCCCCC2)nn1-c1ccc(F)c(F)c1`, the “% Inhibition” value is reported as 10%.
For `COc1ccccc1Cn1cnc2c1c(=O)n(C1CCCCC1)c(=O)n2-c1ccccc1Cl`, the “% Inhibition” value was 90%.
With `CCn1cc(C#N)c(=O)c2cc(F)c(N3CCN(Cc4ccccc4)CC3)cc21` the “% Inhibition” value was 78%.
For `Oc1cc(OCc2ccccc2F)ccc1-c1[nH]ncc1-c1ccccc1`, the “% Inhibition” value was 72%.
With `Cc1nc(CN2C(=O)C(=O)c3cc(Br)ccc32)cs1` the “% Inhibition” value was 9%.
In the case of `CC1CCC(N(C)C(=O)c2cc(S(=O)(=O)N3CCCCC3)ccc2N2CCCC2)CC1` (centres undefined), the “% Inhibition” value is reported as -10%.
`COc1cccc(Oc2nc(N3CCN(C)CC3)nc3c2CN(C(=O)Nc2ccccc2)CC3)c1` was tested, and the “% Inhibition” value was 10%.
For `COc1cc(Br)cc(C#N)c1O`, the “% Inhibition” value was 9%.
For `Cc1ccc(S(=O)(=O)Nc2c(S(=O)(=O)c3ccc(C)cc3)c3nc4ccccc4nc3n2CCC(C)C)cc1`, the “% Inhibition” value was 100%.
For `COc1ccc(NC(=O)c2cc(C3CC3)nc3onc(C4CC4)c23)cc1Cl`, the “% Inhibition” value was -4%.
In the case of `Cc1ccc(S(=O)(=O)N2CCN(C(=O)c3cc(C4CC4)nc4c3c(C)nn4C(C)C)CC2)cc1`, the “% Inhibition” value is reported as 13%.
For `Cc1nn(CCOc2ccccc2)c(=O)n1-c1ccc(C(C)C)cc1`, the “% Inhibition” value was 14%.
In the case of `CCn1cc(S(=O)(=O)N2CC(Oc3cccc(-c4nc(C)no4)c3)C2)cn1`, the “% Inhibition” value is reported as 7%.
In the case of `CC1=NN(c2nc(C)cc(O)n2)C(=O)C1`, the “% Inhibition” value is reported as -6%.
With `N=C1CCCN1c1c(Cl)cccc1Cl` the “% Inhibition” value was 5%.
`CCC(=O)N1CCc2sc(S(=O)(=O)N3CCN(c4cc(C)ccc4C)CC3)cc2C1` was tested, and the “% Inhibition” value was 38%.
With `C[C@](O)(CCc1ccccc1)C(=O)NCCc1ncc[nH]1` the “% Inhibition” value was 6%.
With `CN1CCC(N2CCN(Cc3ccc4cc(O)ccc4c3)CC2)CC1` the “% Inhibition” value was 92%.
`COc1ccc(C2C(C(=O)O)c3ccccc3C(=O)N2C2CCCCC2)cc1` (centres undefined) was tested, and the “% Inhibition” value was -13%.
In the case of `COc1ccc(C(=O)N2c3ncnn3C(c3ccccc3)CC2c2ccc(C)cc2)cc1OC` (centres undefined), the “% Inhibition” value is reported as 98%.
In the case of `O=C1NCCC[C@@H]1Nc1ccc(C(F)(F)F)nn1`, the “% Inhibition” value is reported as 2%.
For `CC[C@H](O)CCNC(=O)Nc1ncc(CC(C)C)s1`, the “% Inhibition” value was 2%.
`O=C(CCC(=O)Nc1cccnc1)NCc1ccc2c(c1)OCO2` was tested, and the “% Inhibition” value was 6%.
In the case of `CCOC(=O)COc1cc(N)c(F)cc1Cl`, the “% Inhibition” value is reported as -9%.
